# Assays:
# Experiment in all cases: DAPPL (digital affinity profiling via proximity ligation, sequencing); 10 mM Tris-HCl pH 7.5, 50 mM NaCl, 1 mM DTT, 4% glycerol, room temperature, 30 min; GST-TFs on glutathione beads, 16-mer random dsDNA library, 0.1% formaldehyde crosslink after washing; high values mean tight binding
# [1] = target: T1, FEV (Homo sapiens, UniProt Q99581 1-238); conditions: protein: recombinant; tags: N-terminal GST; dsDNA, one strand shown
# T1 sequence: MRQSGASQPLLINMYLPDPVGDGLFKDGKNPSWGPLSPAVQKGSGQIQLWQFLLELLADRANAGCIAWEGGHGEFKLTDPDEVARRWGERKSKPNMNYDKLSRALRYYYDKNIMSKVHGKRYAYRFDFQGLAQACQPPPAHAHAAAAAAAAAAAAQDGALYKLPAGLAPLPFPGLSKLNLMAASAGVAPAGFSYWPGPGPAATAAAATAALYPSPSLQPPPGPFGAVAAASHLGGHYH
# How it was run: (§1)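 Binding signal is each hexamer's read frequency for a factor divided by its frequency in the tag-only sample. The factors were GST-fused human transcription factors from yeast, captured on glutathione beads, DNA-barcoded and pooled with that sample. Pools were incubated with 200 nmole of a random double-stranded 16-mer DNA library in Tris/NaCl/DTT/glycerol buffer at room temperature for 30 min, then washed, crosslinked with 0.1% formaldehyde, proximity-ligated with BsaI/T4 ligase (1 h, 37 °C), PCR-amplified and sequenced on an Illumina NextSeq500.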
# [2] = target: ETV5 (Homo sapiens, UniProt P41161 1-510); conditions: protein: recombinant; tags: N-terminal GST; dsDNA, one strand shown
# How it was run: as §1
# [3] = target: HSF1 (Homo sapiens, UniProt Q00613 1-529); conditions: protein: recombinant; tags: N-terminal GST; chain copies: 3; dsDNA, one strand shown
# How it was run: as §1
# [4] = target: T2, SPIC (Homo sapiens, UniProt Q8N5J4 1-248); conditions: protein: recombinant; tags: N-terminal GST; dsDNA, one strand shown
# T2 sequence: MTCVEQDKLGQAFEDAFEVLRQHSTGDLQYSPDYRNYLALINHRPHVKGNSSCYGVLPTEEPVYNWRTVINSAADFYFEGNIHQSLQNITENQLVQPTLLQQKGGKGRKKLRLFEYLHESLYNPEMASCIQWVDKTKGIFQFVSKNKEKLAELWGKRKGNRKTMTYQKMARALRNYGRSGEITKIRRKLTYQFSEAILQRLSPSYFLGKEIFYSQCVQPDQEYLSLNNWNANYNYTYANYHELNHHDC
# How it was run: as §1
# [5] = target: ELF4 (Homo sapiens, UniProt Q99607 1-663); conditions: protein: recombinant; tags: N-terminal GST; dsDNA, one strand shown
# How it was run: as §1
# [6] = target: T3, ELK4 (Homo sapiens, UniProt P28324-2 1-405); conditions: protein: recombinant; tags: N-terminal GST; dsDNA, one strand shown
# T3 sequence: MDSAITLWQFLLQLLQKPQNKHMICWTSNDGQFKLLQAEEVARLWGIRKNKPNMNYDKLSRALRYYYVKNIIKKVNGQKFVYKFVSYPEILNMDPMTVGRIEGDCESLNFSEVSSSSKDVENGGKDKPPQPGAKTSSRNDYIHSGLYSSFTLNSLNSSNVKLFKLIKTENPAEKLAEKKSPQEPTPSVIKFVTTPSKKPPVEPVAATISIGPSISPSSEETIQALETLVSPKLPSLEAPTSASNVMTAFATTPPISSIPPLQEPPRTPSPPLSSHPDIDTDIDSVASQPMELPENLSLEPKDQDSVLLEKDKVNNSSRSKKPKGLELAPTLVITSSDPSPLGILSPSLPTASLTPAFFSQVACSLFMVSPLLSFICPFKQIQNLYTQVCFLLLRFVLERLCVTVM
# How it was run: as §1
# [7] = target: T4, ETV2 (Homo sapiens, UniProt O00321 1-342); conditions: protein: recombinant; tags: N-terminal GST; dsDNA, one strand shown
# T4 sequence: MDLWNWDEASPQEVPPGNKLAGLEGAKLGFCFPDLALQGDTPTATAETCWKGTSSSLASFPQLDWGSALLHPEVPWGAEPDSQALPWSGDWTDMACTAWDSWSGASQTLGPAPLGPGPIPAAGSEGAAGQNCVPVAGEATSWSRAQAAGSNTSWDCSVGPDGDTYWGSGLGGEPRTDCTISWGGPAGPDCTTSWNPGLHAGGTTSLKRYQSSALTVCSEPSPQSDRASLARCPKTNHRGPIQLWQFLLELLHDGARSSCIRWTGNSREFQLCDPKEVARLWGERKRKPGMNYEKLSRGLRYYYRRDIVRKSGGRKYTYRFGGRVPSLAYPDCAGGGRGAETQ
# How it was run: as §1
# [8] = target: T5, ELF3 (Homo sapiens, UniProt P78545 1-371); conditions: protein: recombinant; tags: N-terminal GST; dsDNA, one strand shown
# T5 sequence: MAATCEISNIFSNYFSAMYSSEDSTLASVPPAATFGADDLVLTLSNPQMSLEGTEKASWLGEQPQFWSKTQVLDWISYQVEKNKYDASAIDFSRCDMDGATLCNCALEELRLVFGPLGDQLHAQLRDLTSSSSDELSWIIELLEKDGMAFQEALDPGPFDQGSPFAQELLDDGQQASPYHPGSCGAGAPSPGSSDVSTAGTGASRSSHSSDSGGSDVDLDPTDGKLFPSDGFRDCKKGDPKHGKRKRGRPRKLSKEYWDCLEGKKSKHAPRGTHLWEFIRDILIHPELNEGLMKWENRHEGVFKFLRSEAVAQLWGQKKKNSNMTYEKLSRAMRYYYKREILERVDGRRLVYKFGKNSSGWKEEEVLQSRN
# How it was run: as §1
# [9] = target: CRX (Homo sapiens, UniProt O43186 1-299); conditions: protein: recombinant; tags: N-terminal GST; dsDNA, one strand shown
# How it was run: as §1
# [10] = target: ETV1 (Homo sapiens, UniProt P50549 1-477); conditions: protein: recombinant; tags: N-terminal GST; dsDNA, one strand shown
# How it was run: as §1
# [11] = target: T6, ERF (Homo sapiens, UniProt P50548 1-548); conditions: protein: recombinant; tags: N-terminal GST; dsDNA, one strand shown
# T6 sequence: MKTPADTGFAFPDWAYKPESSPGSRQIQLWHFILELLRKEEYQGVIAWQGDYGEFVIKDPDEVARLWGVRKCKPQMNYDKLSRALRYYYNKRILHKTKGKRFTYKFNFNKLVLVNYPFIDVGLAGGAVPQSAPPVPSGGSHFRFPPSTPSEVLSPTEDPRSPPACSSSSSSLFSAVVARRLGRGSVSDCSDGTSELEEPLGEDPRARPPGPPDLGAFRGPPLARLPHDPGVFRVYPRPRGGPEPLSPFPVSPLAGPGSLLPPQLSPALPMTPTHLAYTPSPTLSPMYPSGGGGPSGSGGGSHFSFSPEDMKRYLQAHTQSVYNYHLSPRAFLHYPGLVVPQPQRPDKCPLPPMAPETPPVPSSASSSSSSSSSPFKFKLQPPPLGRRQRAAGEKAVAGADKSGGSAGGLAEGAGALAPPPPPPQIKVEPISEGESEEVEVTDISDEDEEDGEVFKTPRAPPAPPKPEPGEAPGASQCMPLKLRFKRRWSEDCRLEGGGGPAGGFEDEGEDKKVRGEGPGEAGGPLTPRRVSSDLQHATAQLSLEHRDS
# How it was run: as §1
# [12] = target: T7, ETV3L (Homo sapiens, UniProt Q6ZN32 1-361); conditions: protein: recombinant; tags: N-terminal GST; dsDNA, one strand shown
# T7 sequence: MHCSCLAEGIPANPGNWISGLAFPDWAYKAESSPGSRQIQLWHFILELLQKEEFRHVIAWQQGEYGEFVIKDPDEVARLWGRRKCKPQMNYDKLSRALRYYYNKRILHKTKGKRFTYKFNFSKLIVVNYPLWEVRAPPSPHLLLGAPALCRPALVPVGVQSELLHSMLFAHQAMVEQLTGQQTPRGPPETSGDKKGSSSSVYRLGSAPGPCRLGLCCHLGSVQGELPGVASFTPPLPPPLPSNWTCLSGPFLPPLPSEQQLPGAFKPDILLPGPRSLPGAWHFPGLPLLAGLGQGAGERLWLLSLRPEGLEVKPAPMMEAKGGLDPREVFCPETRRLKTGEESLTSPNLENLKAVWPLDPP
# How it was run: as §1
# [13] = target: T8, ETS2 (Homo sapiens, UniProt P15036 1-469); conditions: protein: recombinant; tags: N-terminal GST; dsDNA, one strand shown
# T8 sequence: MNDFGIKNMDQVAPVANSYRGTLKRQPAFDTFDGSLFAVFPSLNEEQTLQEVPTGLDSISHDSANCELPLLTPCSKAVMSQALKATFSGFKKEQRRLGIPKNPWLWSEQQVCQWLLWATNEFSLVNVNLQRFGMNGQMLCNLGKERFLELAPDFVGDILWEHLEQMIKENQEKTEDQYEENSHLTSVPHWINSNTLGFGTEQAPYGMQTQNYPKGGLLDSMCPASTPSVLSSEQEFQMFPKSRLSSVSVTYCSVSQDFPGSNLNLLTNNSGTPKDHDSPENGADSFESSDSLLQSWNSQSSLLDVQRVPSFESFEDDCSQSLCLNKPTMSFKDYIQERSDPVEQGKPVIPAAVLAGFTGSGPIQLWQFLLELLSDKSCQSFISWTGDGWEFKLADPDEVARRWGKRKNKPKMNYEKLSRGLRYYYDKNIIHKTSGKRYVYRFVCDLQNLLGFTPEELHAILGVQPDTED
# How it was run: as §1
# [14] = target: T9, SPDEF (Homo sapiens, UniProt O95238 1-335); conditions: protein: recombinant; tags: N-terminal GST; dsDNA, one strand shown
# T9 sequence: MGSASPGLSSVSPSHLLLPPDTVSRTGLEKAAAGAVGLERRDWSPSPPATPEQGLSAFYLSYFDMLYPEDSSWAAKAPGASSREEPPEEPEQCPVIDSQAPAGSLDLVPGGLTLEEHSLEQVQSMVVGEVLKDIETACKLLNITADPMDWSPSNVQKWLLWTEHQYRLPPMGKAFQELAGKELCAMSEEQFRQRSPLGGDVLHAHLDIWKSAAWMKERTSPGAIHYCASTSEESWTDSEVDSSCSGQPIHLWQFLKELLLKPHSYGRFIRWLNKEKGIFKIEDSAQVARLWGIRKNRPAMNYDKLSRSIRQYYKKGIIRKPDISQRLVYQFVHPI
# How it was run: as §1
# [15] = target: T10, ETV7 (Homo sapiens, UniProt Q9Y603 1-341); conditions: protein: recombinant; tags: N-terminal GST; dsDNA, one strand shown
# T10 sequence: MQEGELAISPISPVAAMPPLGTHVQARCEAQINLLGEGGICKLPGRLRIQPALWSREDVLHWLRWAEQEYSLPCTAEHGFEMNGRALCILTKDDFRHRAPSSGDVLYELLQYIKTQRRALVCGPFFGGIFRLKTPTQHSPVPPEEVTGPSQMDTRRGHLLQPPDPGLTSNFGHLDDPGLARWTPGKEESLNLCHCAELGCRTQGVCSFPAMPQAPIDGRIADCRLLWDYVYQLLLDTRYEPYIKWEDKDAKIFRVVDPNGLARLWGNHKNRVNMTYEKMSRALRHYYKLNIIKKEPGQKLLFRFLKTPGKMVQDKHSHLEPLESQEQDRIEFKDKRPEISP
# How it was run: as §1
# [16] = target: T11, ELF5 (Homo sapiens, UniProt Q9UKW6-2 1-255); conditions: protein: recombinant; tags: N-terminal GST; dsDNA, one strand shown
# T11 sequence: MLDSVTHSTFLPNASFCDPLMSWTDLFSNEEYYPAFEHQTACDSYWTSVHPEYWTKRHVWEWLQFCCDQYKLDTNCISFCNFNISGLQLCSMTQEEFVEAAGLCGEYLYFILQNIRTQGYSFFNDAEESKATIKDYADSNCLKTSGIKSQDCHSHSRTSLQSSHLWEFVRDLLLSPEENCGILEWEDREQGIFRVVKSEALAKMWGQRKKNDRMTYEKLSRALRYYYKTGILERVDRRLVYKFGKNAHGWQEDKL
# How it was run: as §1
# [17] = target: T12, ETV3 (Homo sapiens, UniProt P41162-2 1-143); conditions: protein: recombinant; tags: N-terminal GST; dsDNA, one strand shown
# T12 sequence: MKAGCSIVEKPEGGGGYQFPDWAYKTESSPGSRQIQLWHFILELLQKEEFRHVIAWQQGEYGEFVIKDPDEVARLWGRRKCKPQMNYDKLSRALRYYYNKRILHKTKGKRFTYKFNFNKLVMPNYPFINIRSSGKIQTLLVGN
# How it was run: as §1
# [18] = target: ETV6 (Homo sapiens, UniProt P41212 1-452); conditions: protein: recombinant; tags: N-terminal GST; dsDNA, one strand shown
# How it was run: as §1
# ETV6, sequence (P41212 whole entry): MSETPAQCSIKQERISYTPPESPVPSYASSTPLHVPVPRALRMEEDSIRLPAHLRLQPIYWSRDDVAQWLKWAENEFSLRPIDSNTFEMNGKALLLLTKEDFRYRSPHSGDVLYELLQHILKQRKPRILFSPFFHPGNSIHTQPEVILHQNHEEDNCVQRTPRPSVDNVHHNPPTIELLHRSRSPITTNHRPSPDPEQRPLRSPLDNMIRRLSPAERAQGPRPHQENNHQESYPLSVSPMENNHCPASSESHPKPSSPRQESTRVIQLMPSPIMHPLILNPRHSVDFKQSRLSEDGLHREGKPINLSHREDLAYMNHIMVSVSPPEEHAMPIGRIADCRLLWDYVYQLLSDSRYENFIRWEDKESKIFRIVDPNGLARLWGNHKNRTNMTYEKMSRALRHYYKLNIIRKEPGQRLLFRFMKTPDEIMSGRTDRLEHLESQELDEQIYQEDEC
# ETV5, sequence (P41161 whole entry): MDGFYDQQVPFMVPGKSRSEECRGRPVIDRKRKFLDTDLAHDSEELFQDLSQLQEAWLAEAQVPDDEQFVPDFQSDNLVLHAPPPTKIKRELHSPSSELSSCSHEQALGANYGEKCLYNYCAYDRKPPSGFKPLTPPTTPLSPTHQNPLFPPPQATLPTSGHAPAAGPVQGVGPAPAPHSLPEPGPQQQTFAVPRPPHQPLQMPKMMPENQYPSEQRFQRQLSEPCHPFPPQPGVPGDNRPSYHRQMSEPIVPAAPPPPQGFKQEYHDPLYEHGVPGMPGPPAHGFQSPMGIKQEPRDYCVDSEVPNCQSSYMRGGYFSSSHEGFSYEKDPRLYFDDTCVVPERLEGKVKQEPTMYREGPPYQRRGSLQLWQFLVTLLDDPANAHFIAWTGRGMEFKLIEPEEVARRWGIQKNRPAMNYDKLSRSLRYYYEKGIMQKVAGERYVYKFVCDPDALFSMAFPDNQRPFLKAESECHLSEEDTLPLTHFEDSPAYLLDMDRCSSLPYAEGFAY
# ETV1, sequence (P50549 whole entry): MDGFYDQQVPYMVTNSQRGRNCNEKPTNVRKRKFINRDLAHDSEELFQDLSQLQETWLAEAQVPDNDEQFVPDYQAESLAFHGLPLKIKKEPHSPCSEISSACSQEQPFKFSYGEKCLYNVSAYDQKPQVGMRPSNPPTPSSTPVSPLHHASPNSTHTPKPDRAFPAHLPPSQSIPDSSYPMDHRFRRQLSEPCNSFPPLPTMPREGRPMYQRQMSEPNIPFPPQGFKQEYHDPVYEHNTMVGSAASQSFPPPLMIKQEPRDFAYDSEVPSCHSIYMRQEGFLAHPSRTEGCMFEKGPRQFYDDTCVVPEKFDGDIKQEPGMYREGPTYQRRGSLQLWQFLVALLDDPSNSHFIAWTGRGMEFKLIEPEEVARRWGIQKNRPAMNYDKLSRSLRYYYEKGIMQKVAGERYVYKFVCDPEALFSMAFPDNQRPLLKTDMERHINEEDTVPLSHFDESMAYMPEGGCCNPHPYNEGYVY
# ELF4, sequence (Q99607 whole entry): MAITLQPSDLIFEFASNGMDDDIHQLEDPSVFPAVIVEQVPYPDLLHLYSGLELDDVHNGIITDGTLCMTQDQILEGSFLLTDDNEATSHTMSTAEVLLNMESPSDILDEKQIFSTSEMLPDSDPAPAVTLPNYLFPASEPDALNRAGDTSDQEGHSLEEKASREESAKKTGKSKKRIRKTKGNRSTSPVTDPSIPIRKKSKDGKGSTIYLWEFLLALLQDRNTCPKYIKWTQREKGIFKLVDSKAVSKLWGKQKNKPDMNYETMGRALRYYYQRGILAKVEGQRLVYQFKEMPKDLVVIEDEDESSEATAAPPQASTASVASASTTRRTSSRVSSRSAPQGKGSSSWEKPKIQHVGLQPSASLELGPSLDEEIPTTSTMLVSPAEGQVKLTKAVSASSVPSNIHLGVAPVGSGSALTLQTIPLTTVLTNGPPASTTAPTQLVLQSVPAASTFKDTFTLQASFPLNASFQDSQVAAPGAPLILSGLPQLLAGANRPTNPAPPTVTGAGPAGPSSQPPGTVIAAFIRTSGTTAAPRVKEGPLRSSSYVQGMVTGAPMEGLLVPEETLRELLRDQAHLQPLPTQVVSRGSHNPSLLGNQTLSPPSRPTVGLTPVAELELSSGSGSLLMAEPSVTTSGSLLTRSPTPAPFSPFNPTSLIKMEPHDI
# CRX, sequence (O43186 whole entry): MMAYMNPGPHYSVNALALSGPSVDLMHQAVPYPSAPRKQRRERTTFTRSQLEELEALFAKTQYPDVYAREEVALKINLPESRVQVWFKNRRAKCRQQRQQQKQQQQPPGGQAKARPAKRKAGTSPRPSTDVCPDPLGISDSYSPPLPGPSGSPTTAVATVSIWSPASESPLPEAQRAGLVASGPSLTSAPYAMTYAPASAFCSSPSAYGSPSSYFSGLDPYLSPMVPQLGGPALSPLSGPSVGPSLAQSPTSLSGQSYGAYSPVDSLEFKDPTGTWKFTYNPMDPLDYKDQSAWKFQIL
# HSF1, sequence (Q00613 whole entry): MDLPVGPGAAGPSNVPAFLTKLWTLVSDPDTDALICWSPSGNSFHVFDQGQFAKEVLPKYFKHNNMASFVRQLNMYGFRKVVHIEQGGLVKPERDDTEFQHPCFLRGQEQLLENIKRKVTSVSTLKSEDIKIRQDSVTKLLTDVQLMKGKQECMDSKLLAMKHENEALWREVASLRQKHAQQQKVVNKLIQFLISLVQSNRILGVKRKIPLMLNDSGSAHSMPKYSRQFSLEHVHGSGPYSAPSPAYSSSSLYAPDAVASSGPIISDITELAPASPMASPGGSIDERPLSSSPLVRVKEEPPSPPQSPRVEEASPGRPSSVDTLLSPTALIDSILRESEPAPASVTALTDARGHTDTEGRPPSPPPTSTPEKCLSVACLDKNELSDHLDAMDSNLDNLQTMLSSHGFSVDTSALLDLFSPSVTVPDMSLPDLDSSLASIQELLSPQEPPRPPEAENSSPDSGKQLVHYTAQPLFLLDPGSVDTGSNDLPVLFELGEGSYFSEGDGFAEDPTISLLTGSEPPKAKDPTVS
sequence,measurement,setting,value
TCTCCT,binding signal,[1],"1.43 fold enrichment (6-mer frequency, TF over GST control)"
same,binding signal,[2],"1.33 fold enrichment (6-mer frequency, TF over GST control)"
same,binding signal,[3],"1.55 fold enrichment (6-mer frequency, TF over GST control)"
same,binding signal,[4],"1.59 fold enrichment (6-mer frequency, TF over GST control)"
same,binding signal,[5],"1.51 fold enrichment (6-mer frequency, TF over GST control)"
same,binding signal,[6],"1.38 fold enrichment (6-mer frequency, TF over GST control)"
same,binding signal,[7],"1.43 fold enrichment (6-mer frequency, TF over GST control)"
same,binding signal,[8],"1.7 fold enrichment (6-mer frequency, TF over GST control)"
same,binding signal,[9],"1.55 fold enrichment (6-mer frequency, TF over GST control)"
same,binding signal,[10],"1.49 fold enrichment (6-mer frequency, TF over GST control)"
same,binding signal,[11],"1.34 fold enrichment (6-mer frequency, TF over GST control)"
same,binding signal,[12],"1.73 fold enrichment (6-mer frequency, TF over GST control)"
same,binding signal,[13],"1.52 fold enrichment (6-mer frequency, TF over GST control)"
same,binding signal,[14],"1.32 fold enrichment (6-mer frequency, TF over GST control)"
same,binding signal,[15],"1.46 fold enrichment (6-mer frequency, TF over GST control)"
same,binding signal,[16],"1.41 fold enrichment (6-mer frequency, TF over GST control)"
same,binding signal,[17],"1.41 fold enrichment (6-mer frequency, TF over GST control)"
same,binding signal,[18],"1.44 fold enrichment (6-mer frequency, TF over GST control)"

# From PMC7862700, “An all-to-all approach to the identification of sequence-specific readers for epigenetic DNA modifications on cytosine”
